The record followed here is PubChem BioAssay.

Molecules are shown by their SMILES. Calls of active or inactive are those of the source. Unless noted, how the calls were made is not given here.

Test [1] in a line: HepG2 liver cancer cell viability effects, profiling panel, resazurin fluorescence, 24 h, PK04 Diversity Set (AID 1172). Further: test concentration not given here. The settings on record: higher = more signal.
A short description of test [2]: basal S. cerevisiae growth modulation, no modifier, primary screen, OD600, strain BY4716, 24 h, basal condition (AID 1173). The note with it: OD600, 24 h, higher = more signal, called active from +8 up or from −8 down.
The nature of test [3]: MM1S myeloma cell viability, profiling panel, resazurin fluorescence, basal, 24 h, PK04 Diversity Set (AID 1174).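 Further: MM1S multiple myeloma cell line; test concentration not given here.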 The settings on record: higher = more signal, called active from +8 up or from −8 down.
For test [4], the target named is Dihydroorotate dehydrogenase (quinone), mitochondrial (Plasmodium falciparum (isolate 3D7)) (UniProt Q08210). In words: PfDHODH enzyme inhibitors, primary screen, biochemical, C-terminal His tag, absorbance 600 nm (AID 1175).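 Further: recombinant parasite enzyme with a five histidine tag at its C terminus; test concentration not given here.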 The settings on record: DCIP absorbance 600 nm, higher = more signal, called active from +8 up or from −8 down.
Chain of Dihydroorotate dehydrogenase (quinone), mitochondrial (Plasmodium falciparum (isolate 3D7)) (Q08210 whole entry, looked up): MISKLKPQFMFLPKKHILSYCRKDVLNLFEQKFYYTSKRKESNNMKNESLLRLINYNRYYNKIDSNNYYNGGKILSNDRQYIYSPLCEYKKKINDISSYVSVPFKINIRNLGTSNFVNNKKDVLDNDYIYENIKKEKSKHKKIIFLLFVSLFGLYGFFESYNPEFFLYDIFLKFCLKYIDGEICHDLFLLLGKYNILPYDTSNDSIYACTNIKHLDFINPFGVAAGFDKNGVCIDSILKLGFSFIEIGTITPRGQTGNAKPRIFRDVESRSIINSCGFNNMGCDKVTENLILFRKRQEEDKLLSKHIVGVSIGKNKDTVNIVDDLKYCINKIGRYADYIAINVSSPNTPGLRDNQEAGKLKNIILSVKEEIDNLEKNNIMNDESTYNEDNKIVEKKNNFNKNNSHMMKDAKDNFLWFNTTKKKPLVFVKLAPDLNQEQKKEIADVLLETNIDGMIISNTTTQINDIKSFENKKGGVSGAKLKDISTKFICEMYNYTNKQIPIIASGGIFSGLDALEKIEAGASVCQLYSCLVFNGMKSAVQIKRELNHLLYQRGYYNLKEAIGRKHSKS
Test [5] can be described thus: P. aeruginosa biofilm formation inhibitors, primary screen, strain PAO1, LB-PBS medium, absorbance 600 nm (AID 1176). Further: test concentration not given here. The note with it: P. aeruginosa PAO1 growth/biofilm, A600, 12 h; higher = more signal.
A short description of test [6]: S. cerevisiae RM11-1a growth modifiers, primary screen, strain RM11-1a, OD600, basal, 24 h (AID 1177).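 Further: cultures grown under basal conditions with no added stressor; test concentration not given here.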 The note with it: OD600, 24 h, higher = more signal, called active from +8 up or from −8 down.
Test [7] in a line: E. coli acrAB mutant growth effects, primary screen, E. coli filamentation inducers, strain DRC39, OD650, 24 h (AID 1178).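 Further: growth measured as culture turbidity by optical density at 650 nm; test concentration not given here.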 The note with it: higher = more signal, called active from +8 up or from −8 down.
The nature of test [8]: E. coli acrAB mutant growth effects, primary screen, E. coli filamentation inducers, strain DRC39, OD650, 48 h (AID 1179).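 Further: screen aims at cell division blockers that make cells filament.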 The note with it: E. coli DRC39 delta-acrAB growth, higher = more signal, called active from +8 up or from −8 down.
A short description of test [9]: RPMI8226 myeloma cell viability, profiling panel, resazurin fluorescence, basal, 24 h, PK04 Diversity Set (AID 1180).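 Further: RPMI8826 multiple myeloma cell line at 5000 cells per well; test concentration not given here.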 The note with it: higher = more signal.
Test [10] concerns the target E3 ubiquitin-protein ligase XIAP (Homo sapiens) (UniProt P98170). Kind of test: XIAP binders, primary screen, biophysical, small-molecule microarray, fluorescence 635 nm (AID 1181).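 Further: score merges 667 nm emission and signal to noise over triplicate slides.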 The note with it: small-molecule microarray binding, higher = more signal.

Chain of E3 ubiquitin-protein ligase XIAP (Homo sapiens) (P98170 whole entry, looked up): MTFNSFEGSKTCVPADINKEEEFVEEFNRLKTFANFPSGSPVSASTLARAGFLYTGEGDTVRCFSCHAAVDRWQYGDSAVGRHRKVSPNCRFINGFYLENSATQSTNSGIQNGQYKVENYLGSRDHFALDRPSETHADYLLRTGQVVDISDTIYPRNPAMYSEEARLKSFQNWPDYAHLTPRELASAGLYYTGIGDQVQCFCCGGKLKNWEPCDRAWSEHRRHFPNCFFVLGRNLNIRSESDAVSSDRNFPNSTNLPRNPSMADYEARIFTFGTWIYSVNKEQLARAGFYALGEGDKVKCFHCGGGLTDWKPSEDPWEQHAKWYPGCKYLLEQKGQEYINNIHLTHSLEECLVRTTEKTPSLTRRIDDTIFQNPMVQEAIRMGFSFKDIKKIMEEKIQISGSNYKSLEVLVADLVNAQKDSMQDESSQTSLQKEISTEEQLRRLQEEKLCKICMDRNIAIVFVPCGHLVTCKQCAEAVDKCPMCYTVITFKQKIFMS

With `C=C(/C(=C/C[C@@H](OC(=O)c1ccncc1)c1ccc(CO)o1)c1cc(C(=O)OC)ccc1OC)C(C)C`, the z-score was -0.512 in test [1]; -0.128 (inactive) in [2]; -0.51 (inactive) in [3]; 0.519 (inactive) in [5]; -0.0289 (inactive) in test [6]; 0.885 (inactive) in test [7]. In addition, the z-score in test [8] is 0.64 (inactive); in test [9], -0.533. The composite z-score in [4] was -1.49 (inactive); in [10], -0.187.

Turning to `CC(=O)NCCCC[C@@H]1NC(=O)[C@@H]2C[C@H](C(=O)NCCCCCC[N+](C)(C)C)[C@H](c3cccc(OCCO)c3)N2C1=O`, the z-score in test [1] is -0.29; in test [2], 1.05 (inactive); in [3], -0.147 (inactive); in [5] it was 0.118 (inactive); in test [6] it was 1.44 (inactive); in test [7], -0.119 (inactive). The z-score in test [8] was -0.42 (inactive); in test [9] it was -0.536. The composite z-score in test [4] was -0.908 (inactive); in test [10] it was -0.36.

As to `C#C[C@H]1Oc2ccccc2S(=O)(=O)N2CCC[C@@H]12`, the z-score in test [1] is -0.87; in test [2], -0.454 (inactive); in test [3], -0.482 (inactive); in test [5], -0.0582 (inactive); in test [6], -0.0887 (inactive); in [7] it was 0.0374 (inactive). Further, the z-score in test [8] is -0.29 (inactive); in test [9], -0.652. Also, the composite z-score in test [4] was 0.112 (inactive); in test [10], -0.299.

Regarding `CCCC[C@H]1C[C@@H]1[C@@H]1N(P(=O)(c2ccccc2)c2ccccc2)[C@](CO)(c2ccccc2)CC12CC2`, the z-score was -0.544 in [1]; 0.402 (inactive) in test [2]; -1.93 (inactive) in test [3]; 0.411 (inactive) in test [5]; 1.14 (inactive) in test [6]; 0.0779 (inactive) in test [7]. For the same compound, the figures for the z-score in [8] and in test [9] were -0.872 (inactive) and -6.02, respectively. Also, the composite z-score in [4] is -0.152 (inactive); in [10], 0.247.

With `C=CCNC(=O)[C@@H]1[C@H]2C(=O)O[C@H](c3ccccc3)[C@H](c3ccccc3)N2[C@H](c2ccccc2OCCO)[C@@]12C(=O)N(C(=O)OCCOC)c1ccc(C#CCC(C(=O)OC)C(=O)OC)cc12`, the z-score is 0.865 in test [1]; 2.2 (inactive) in test [2]; -1.69 (inactive) in test [3]; 3.54 (inactive) in [5]; 1.62 (inactive) in test [6]; 0.275 (inactive) in [7]. Further, the z-score is -0.418 (inactive) in [8] and -0.11 in test [9]. The composite z-score in test [4] was -2.24 (inactive); in [10], 0.666.

On to `O=C1C2C=CC(C(O)c3ccccn3)N(Nc3ccccc3F)C2C(=O)N1c1ccccc1` (stereo not given), for which the z-score in [1] is 0.248; in test [2] it was -0.166 (inactive); in test [3] it was -0.497 (inactive); in [5], 0.378 (inactive); in test [6], -0.0396 (inactive); in test [7], -0.628 (inactive). The z-score was 0.292 (inactive) in test [8] and -0.0768 in test [9]. The composite z-score in [4] was 0.761 (inactive); in test [10], 0.0521.

On to `C=CCC(OC(C)=O)[C@@H]1[C@@H](N(Cc2cc3ccccc3o2)C(=O)c2ccc(-c3ccccc3)cc2)c2cc(OCCCO)ccc2N1C(=O)Cc1ccc2ccccc2c1` (stereo not given in full), for which the z-score in [1] was -0.795; in test [2], 0.692 (inactive); in test [3], 0.548 (inactive); in test [5], 0.0793 (inactive); in test [6], 0.854 (inactive); in [7], 1.15 (inactive). The results for the z-score in test [8] and in test [9] were 0.682 (inactive) and 1.13, respectively. Further, the figures for the composite z-score in test [4] and in test [10] were 0.22 (inactive) and -0.239, respectively.

Consider `C=C(C(=O)CC[C@@H](OC(=O)c1cccnc1)c1ccc(CO)o1)C(C)C`, for which the z-score in test [1] was 0.158; in test [2] it was -0.708 (inactive); in [3], 0.285 (inactive); in [5], 0.437 (inactive); in test [6], 0.113 (inactive); in [7] it was -0.391 (inactive). The z-score is -0.562 (inactive) in test [8] and 0.594 in test [9]. Besides, the values for the composite z-score in test [4] and in [10] were -0.0661 (inactive) and 0.396, respectively.

In the case of `C=C(/C(=C/C[C@@H](OC(C)=O)c1ccc(CO)o1)c1cnc2ccccc2c1)C(C)C`, the z-score in test [1] is -1.05; in [2] it was -0.177 (inactive); in test [3], 0.0858 (inactive); in test [5], 0.0721 (inactive); in test [6], 0.27 (inactive); in test [7], 0.99 (inactive). The results for the z-score in [8] and in [9] were -0.0766 (inactive) and 0.0262, respectively. Besides, the composite z-score in test [4] was -8.23 (active); in [10] it was 0.701.

On to `C=CCC(OC(C)=O)[C@@H]1[C@@H](N(Cc2cc3ccccc3o2)C(=O)c2cccc3ccccc23)c2cc(OCCCO)ccc2N1C(=O)Cc1ccc2ccccc2c1` (stereo not given in full), for which the z-score in test [1] is -0.902; in test [2], 0.272 (inactive); in test [3], -0.411 (inactive); in test [5], -0.735 (inactive); in test [6] it was 0.481 (inactive); in test [7], -0.741 (inactive). Besides, the values for the z-score in test [8] and in [9] were -0.973 (inactive) and -0.276, respectively. The figures for the composite z-score in test [4] and in test [10] were 0.449 (inactive) and -0.0703, respectively.

For `CC(C)C[C@@H]1NC(=O)[C@@H]2C[C@H](C(=O)NCCCCN(C)C)[C@H](c3ccc(O)cc3)N2C1=O`, the z-score in test [1] is 0.955; in [2], 0.463 (inactive); in test [3] it was 0.396 (inactive); in test [5] it was -0.475 (inactive); in test [6] it was 0.505 (inactive); in test [7] it was -0.113 (inactive). Moreover, the figures for the z-score in [8] and in [9] were -0.401 (inactive) and 0.0109, respectively. Moreover, the composite z-score was -0.0312 (inactive) in [4] and 0.102 in test [10].

In the case of `O=C(CS)NCCCCCCNC(=O)[C@H]1C[C@H]2C(=O)N3CCC[C@H]3C(=O)N2[C@H]1c1ccc(O)cc1`, the z-score in test [1] is 0.301; in test [2], 0.152 (inactive); in test [3], -0.868 (inactive); in test [5], 0.0499 (inactive); in test [6], -0.458 (inactive); in test [7], -0.144 (inactive). For the same compound, the z-score is -0.516 (inactive) in test [8] and -0.563 in test [9]. In addition, the composite z-score is -0.504 (inactive) in [4] and 0.115 in test [10].

`C[N+](C)(C)CCCCNC(=O)[C@H]1C[C@H]2C(=O)N3CCC[C@H]3C(=O)N2[C@H]1c1ccc(O)cc1`: the z-score is 0.0897 in [1]; 1.06 (inactive) in [2]; -1.13 (inactive) in test [3]; 0.146 (inactive) in test [5]; 0.266 (inactive) in test [6]; 0.0346 (inactive) in test [7]. The results for the z-score in test [8] and in test [9] were -0.322 (inactive) and -0.977, respectively. Moreover, the composite z-score is -30.3 (active) in test [4] and 0.455 in test [10].
